Source: the supplement of paper PMC5407854, “Inhibitor of ppGalNAc-T3-mediated O-glycosylation blocks cancer cell invasiveness and lowers FGF23 levels” (eLife, 2017)
In all, about 1,700 compounds were measured (“T3 sensor activation Q score (MG/GFP ratio z-score vs DMSO controls)”: median about 0.25, highest 2% from about 1.9 on). Many of the other results were omitted from the sample, so the highest values are more common in it than they were.

tested on: ppGalNAc-T3 sensor; test: T3 sensor activation Q score (MG/GFP ratio z-score vs DMSO controls) (SD units); higher = more sensor activation (inhibition of ppGalNAc-T3 glycosylation); conditions: HEK293 sensor cells; 10 µM; 6 h
Procedure: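 Cells were treated with compound at 10 uM for 6 h, then MG/GFP ratio was read by flow cytometry (10,000 cells per well, duplicate wells). Q = (R - R_neg)/SD_neg relative to DMSO vehicle controls; the signal rises when the glycosyltransferase is inhibited.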

In order of falling “T3 sensor activation Q score” value:
1. CC1(c2ccccc2)O[C@@H]2C[C@H]3[C@@H]4CCC5=CC(=O)C=C[C@]5(C)[C@@]4(F)[C@@H](O)C[C@]3(C)[C@]2(C(=O)CO)O1 (stereo partly drawn)  3.35
2. Cc1ccn(C)c(=N)c1  2
3. Cn1c(N)c(C(=O)/C=C/c2ccccc2)c(=O)[nH]c1=O  1.7
4. O=C1N=NC2=C1c1c3ccccc3c(O)n1CC2  1.7
5. CC(C)(C)N1CC(OC(N)=O)C1  1.65
6. COc1cc2c(c(OC)c1O)C(=O)CO2  1.55
7. O=[N+]([O-])c1cccc(-c2nc3ccccc3s/c2=N/O)c1  1.3
8. O=C1OCC/C1=C\NCCCCCCCCN/C=C1\CCOC1=O  1.2
9. COc1cc(Cl)c(CC(=O)c2c[nH]c3ccccc23)cc1OC  1.05
10. CC(C)(C)n1nc(C2CC2)cc1NC(=O)Nc1ccc(Cl)cc1  0.7
11. CC(=O)[C@H]1CC[C@H]2[C@@H]3CCC4=CC(=O)CC[C@]4(C)[C@@]3(F)[C@@H](O)C[C@]12C  0.55
12. Nc1c(Cl)ncnc1NCCO  0.55
13. O=c1cc(-c2ccccc2)nc2cc(-c3ccco3)[nH]n12  0.35
14. CC(C)=CCC/C(C)=C\C(N)=O  0.2
15. C#CC1(O)CCC2C3CCC4=Cc5oncc5CC4(C)C3CCC21C (stereo not drawn)  0.1
16. C(=N\n1cnnc1)/c1ccc2c(c1)CCC2  0.05
17. O=C1CSC(c2cccs2)N1c1nncs1 (stereo not drawn)  0.05
18. Cc1cc(C)c(C#N)c(Sc2nc(C)c([N+](=O)[O-])c(C)c2C#N)n1  -0.15
19. COCC(=O)OC1CCn2c1nc1c2C(=O)C(C)=C(NC(C)=O)C1=O (stereo not drawn)  -0.35
20. CN(C)CCCN1c2ccc3ccccc3c2Sc2cccc(Cl)c21  -0.4
21. CC(=NO)C1CC(CC(=O)O)C1(C)C (stereo not drawn)  -0.55
22. N=C(N)n1c(N)nc2ccccc2c1=O  -0.55
23. OCc1ncccc1O  -0.75
24. CC(C)CC(NC(=O)OCc1ccccc1)C(=O)NC(Cc1c[nH]c2ccccc12)C(=O)O (stereo not drawn)  -0.85
25. CN(C)c1ccc(N=Nc2ccccn2)cc1  -0.95
26. CCOc1ccc(NC(=S)NC(=O)c2ccco2)cc1  -1.05
27. CC(=O)NC1(C(=O)O)CCCC1  -1.1
28. S=c1[nH]cc2cnccn12  -1.4
